Inconclusive results are not listed. Activity calls are given as the source filed them. Calls come from the whole dose curve; as a rule, active = well fitted curve in the direction sought with a large enough effect; inconclusive = small, poorly fitted or top-dose-only effect, or another doubt; inactive = no such curve, though single readings can be large; an effect the other way counts as inactive or inconclusive.
Columns and labels:
[1] = qHTS of pediatric cancer cell lines to identify multiple opportunities for drug repurposing: Confirmatory screen for NB1643 cells (AID 1347109); note: nearly all actives have a fitted effect of over 45% in size
Procedure, shortened: (§1)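 Viability after 48 h compound treatment at 37C, 500-1,000 cells/well, read as ATP luminescence with CellTiter-Glo. Primary screens used 11-point (MIPE, 0.78 nM-46 µM) or 8-point (NPC, 0.59 nM-46 µM) final concentrations; follow-up screens used 11-point dilutions.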

[2] = qHTS of pediatric cancer cell lines to identify multiple opportunities for drug repurposing: Confirmatory screen for A673 cells (AID 1347110); note: nearly all actives have a fitted effect of over 65% in size
Procedure, shortened: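 Concentration-response curves came straight from titrations: 11 points (0.78 nM to 46 µM) for MIPE and several concentrations (0.59 nM to 46 µM) for NPC in primary, 11 points in follow-up. Readout: ATP luminescence at 48 h.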

[3] = qHTS of pediatric cancer cell lines to identify multiple opportunities for drug repurposing: Confirmatory screen for SK-N-MC cells (AID 1347111);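 note: cells exposed to compound for 48 h before the readout; nearly all actives have a fitted effect of over 70% in size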
Procedure, shortened: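 SK-N-MC cells at 500-1,000 cells/well in growth media were pre-incubated 5 h, then exposed to compounds at 11-point dilutions for 48 h at 37 degrees C, 5% CO2. Viability was read as CellTiter-Glo luminescence.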

[4] = qHTS of pediatric cancer cell lines to identify multiple opportunities for drug repurposing: Confirmatory screen for BT-12 cells (AID 1347112); note: nearly all actives have a fitted effect of over 55% in size
Procedure, shortened: as §1

[5] = qHTS of pediatric cancer cell lines to identify multiple opportunities for drug repurposing: Confirmatory screen for LAN-5 cells (AID 1347113); note: nearly all actives have a fitted effect of over 65% in size
Procedure, shortened: as §1

[6] = qHTS of pediatric cancer cell lines to identify multiple opportunities for drug repurposing: Confirmatory screen for DAOY cells (AID 1347114); note: nearly all actives have a fitted effect of over 65% in size
Procedure, shortened: (§2)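 Viability measured as metabolically active cells via CellTiter-Glo luminescence following 48 hours of compound exposure, 11-point dilutions in confirmatory testing. 500-1,000 cells/well plated 5 hours before dosing; controls were DMSO and 2.3 µM bortezomib.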

[7] = qHTS of pediatric cancer cell lines to identify multiple opportunities for drug repurposing: Confirmatory screen for NB-EBc1 cells (AID 1347115); note: nearly all actives have a fitted effect of over 45% in size
Procedure, shortened: as §1

[8] = qHTS of pediatric cancer cell lines to identify multiple opportunities for drug repurposing: Confirmatory screen for SJ-GBM2 cells (AID 1347116); note: nearly all actives have a fitted effect of over 60% in size
Procedure, shortened: as §2

[9] = qHTS of pediatric cancer cell lines to identify multiple opportunities for drug repurposing: Primary screen for Rh41 cells (AID 1347108); note: nearly all actives have a fitted effect of over 70% in size
Procedure, shortened: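 Primary screen of approved and investigational compounds on cells in growth media at 37 degrees C, 5% CO2. MIPE set at 11-point and NPC set at 8-point dilutions; viability scored by ATP-based luminescence at 48 hours.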
Potency is the fitted concentration of half-maximal effect.

SMILES	Potency [1]	Potency [2]	Potency [3]	Potency [4]	Potency [5]	Potency [6]	Potency [7]	Potency [8]	Potency [9]
CC(=O)OCC(=O)[C@@]1(O)[C@H](C)C[C@H]2[C@@H]3C=C(C)C4=Cc5c(cnn5-c5ccccc5)C[C@]4(C)[C@@H]3[C@@H](O)C[C@@]21C	10.4 µM (active)	13.1 µM (active)	2.93 µM (active)	32.9 µM (active)	13.1 µM (active)	18.5 µM (active)	23.3 µM (active)	13.1 µM (active)	
CC(C)(C)c1cc(C(C)(C)C)c(NC(=O)c2c[nH]c3ccccc3c2=O)cc1O			14.7 µM (active)				16.5 µM (active)		
Cc1cn2c(-c3cn[nH]c3)cnc2c(Nc2ccc(C(=O)N3CCNCC3)cc2F)n1	9.27 µM (active)	8.27 µM (active)	26.1 µM (active)		13.1 µM (active)		inactive		
Cc1nc(Nc2n[nH]c3c2CN(C(=O)N[C@H](CN(C)C)c2ccccc2)C3(C)C)c2sccc2n1		13.1 µM (active)		13.1 µM (active)		inactive		inactive	6.62 µM (active)
COc1ccc(C=Cc2cc(OC)c(OC)c(OC)c2)cc1O		0.0185 µM (active)	0.0165 µM (active)		0.0522 µM (active)	0.0737 µM (active)	0.0147 µM (active)		
Cn1c2ccccc2c2c3c(c4c5ccccc5n(CCC#N)c4c21)CNC3=O	20.8 µM (active)	4.65 µM (active)	0.465 µM (active)	inactive			23.3 µM (active)		
CN(c1ncccc1CNc1nc(Nc2ccc3c(c2)CC(=O)N3)ncc1C(F)(F)F)S(C)(=O)=O		3.69 µM (active)		13.1 µM (active)	4.65 µM (active)	6.57 µM (active)			9.35 µM (active)
